Only some compounds are listed: those with a hit (about 4.4% of all), similar ones and a draw of the others.
PfHsp90 yeast 2: growth inhibition of yeast expressing Plasmodium Hsp90; S. cerevisiae expressing PfHsp90, BacTiter-Glo ATP, 48 h; yeast lacking PDR1 and PDR3 efflux regulators; inhibition, % at 9.4 µM; 310,000 compounds, 0.32% hits; AID 504621;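 active means every replicate shows inhibition above about 80%, whatever the replicate mean, limit read from the data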;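 further: 0% = DMSO neutral controls and 100% = 20 µM radicicol positive controls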
tim23-1 inh: tim23-1 yeast growth inhibition; S. cerevisiae tim23-1 growth, BacTiter-Glo luminescence, 24 h; inhibition, % at 20 µM; 330,000 compounds, 1.3% hits; AID 463212;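 active means growth inhibition of the mutant yeast at or above 50%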;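 further: temperature-sensitive mutant grown at 25 °C; plate controls were DMSO-treated mutant yeast for no effect and medium wells lacking yeast for full effect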
tim10-1 inh: inhibits growth of tim10-1 mutant yeast; 330,000 compounds, 2.2% hits; AID 463190; inhibition, % at 20 µM; S. cerevisiae tim10-1 ts strain growth, BacTiter-Glo, 24 h;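 active means inhibition of at least 40%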;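 further: mutant grown at 25 °C; 0% = DMSO wells with yeast and 100% = wells holding no yeast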
Mot1-301 SUMO: blocks SUMOylation pathway, rescuing yeast Mot1-301 growth | S. cerevisiae Mot1-301 growth rescue, ATP luminescence, 38.5C; percent above DMSO median, 100 means doubled | growth rescue, % at 18.8 µM | 320,000 compounds, 1% hits | AID 2716;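 active means every valid replicate shows activation above 250% relative to neutral control wells; inactive means the rest, any valid replicate at or below 250%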;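 further: OY570 slx delta 5 strain wells were the positive control but not used for scaling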
TIM10 inh: growth inhibitors of TIM10 yeast strain; inhibition, % at 10 µM; 330,000 compounds, 1.4% hits; S. cerevisiae TIM10 strain growth, BacTiter-Glo luminescence, 24 h;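 active means inhibition of 40% or more at the single tested concentration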;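 further: wild-type TIM10 isogenic control strain grown at permissive 25 °C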
tim10-1 conf: tim10-1 yeast growth inhibition, confirmed. shares compounds with tim10-1 inh. S. cerevisiae tim10-1 ts strain growth, BacTiter-Glo, 24 h. inhibition, % at 20 µM. 7,400 compounds, 56% hits. AID 463213;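 active means inhibition of yeast growth at or above a set limit in either of two repeat tests at 20 µM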;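 further: tim10-1 mutant grown at permissive 25 °C to find synthetic lethal compounds; 0% = DMSO yeast wells and 100% = medium wells without yeast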
tim10 confirm: confirmation of TIM10 yeast growth inhibitors; shares compounds with TIM10 inh; S. cerevisiae tim10 strain growth, BacTiter-Glo luminescence, 24 h; inhibition, % at 10 µM; 4,600 compounds, 63% hits;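 active means inhibition of yeast growth at or above a set limit in either of two replicates at 10 µM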;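 further: this counterscreen used the strain with wild-type TIM10; 0% = yeast with DMSO and 100% = medium wells lacking yeast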
tim23-1 conf: confirmation of tim23-1 mutant yeast growth inhibitors | S. cerevisiae tim23-1 growth, BacTiter-Glo luminescence, 24 h | AID 463218 | inhibition, % at 20 µM | shares compounds with tim23-1 inh | 4,400 compounds, 83% hits;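 active means inhibition above about 39% in either of two replicate wells at 20 µM, limit read from the data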;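 further: temperature-sensitive tim23-1 mutant grown at 25 °C; 0% = DMSO wells with yeast and 100% = medium wells without yeast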
Numbers without * were called inactive; / = no result given.

SMILES	PfHsp90 yeast 2	tim23-1 inh	tim10-1 inh	Mot1-301 SUMO	TIM10 inh	tim10-1 conf	tim10 confirm	tim23-1 conf
COc1ccccc1N1CCN(S(=O)(=O)CCNC(=O)C2CCCCC2)CC1	/	9	10	-14	1	/	/	/
CCSC1=C(C#N)C(c2ccc(C)s2)CC(=O)N1 (stereo unspecified)	-4	34	-23	39	12	/	/	/
Cc1cc(NC(=O)COC(=O)C2CCC(=O)N2)c([N+](=O)[O-])cc1C (stereo unspecified)	/	6	10	11	4	/	/	/
COc1ccc(-c2nc(-c3cccs3)c(-c3cccs3)[nH]2)cc1O	/	74*	52*	19	26	34*	/	71*
COc1ccc(Nc2nccc3c2ncn3C)cc1	6	14	1	0	10	/	/	/
CC(C)N(CC(=O)Nc1ccc(Cl)cc1C(F)(F)F)C(=O)CCl	0	55*	47*	16	67*	59*	56*	54*
CC(=O)OC1CC(C)N(C(=O)c2ccccc2)c2ccc(C)cc21 (stereo unspecified)	/	13	20	-12	16	/	/	/
Cc1cccc(NC(=O)CSCC(=O)Nc2cc(Cl)ccc2N2CCOCC2)c1	/	18	7	-13	18	/	/	/
O=C(c1ccccc1)N1N=C(C(F)(F)F)CC1(O)c1ccccc1 (stereo unspecified)	-2	33	-3	-29	-22	/	/	/
O=C(Nc1ccc2oc(-c3ccncc3)nc2c1)c1ccc([N+](=O)[O-])o1	-37	69*	45*	-3	53*	68*	75*	79*
C/C(=N\NC(=S)NCc1ccccc1)c1cccc(Br)c1	-12	30	42*	16	45*	27	24	/
Cc1ccc(NC(=O)CCN2C(=O)NC3(CCCC3)C2=O)c(C)c1	-15	5	-2	/	2	/	/	/
O=C(CC1C(=O)NCCN1Cc1c(F)cccc1Cl)NC1CCCCCC1 (stereo unspecified)	-13	-2	17	-3	-4	/	/	/
NC(=O)CSc1nc2c(c(=O)n1-c1ccccc1)C1(CCCCC1)Cc1ccccc1-2	18	11	6	13	13	/	/	/
O=C(CCC(=O)NNC(=O)Nc1cccc(Cl)c1)NCc1ccccc1	-25	3	6	/	-15	/	/	/
Cc1ccc(N2C(=O)c3ccc(N)cc3C2=O)cc1C	/	52*	42*	-5	34	36*	/	43*
COc1cccc(C(=O)O/N=C(\N)Cc2ccc(Cl)cc2)c1	-15	58*	53*	33	85*	30	-2	43*
O=[N+]([O-])c1cc(-c2ncccn2)c([N+](=O)[O-])s1	-5	51*	88*	-13	91*	84*	99*	92*
Cc1csc(NC(=O)CSC2=NS(=O)(=O)c3ccccc3N2)n1	-13	-7	-5	14	-3	/	/	/
COc1ccc2cc(C3=CCCC3(C)C(=O)O)ccc2c1 (stereo unspecified)	-19	/	/	/	/	/	/	/
Cc1ccc(-c2nc3sc4c(c3c(=O)n2N)CCCC4)cc1	-1	39	24	15	12	/	/	/
N#Cc1c(N2CCCC2)nc(N)c2c(N)nc(N3CCCC3)cc12	11	81*	60*	-19	43*	54*	31*	89*
COc1cccc(NC(=O)Nc2ccc(C(C)(C)C)cc2)c1	-14	58*	57*	/	49*	46*	60*	75*
Cc1ccc2nc(Cl)c(/C=C/C(=O)c3ccco3)cc2c1	12	64*	44*	-3	51*	28	52*	50*
N#C/C(N=Nc1ccccc1O)=N\Nc1ccccc1O	20	82*	65*	156	13	60*	/	66*
